{"source": "PubChem BioAssay (EPA / NIEHS)", "note": "Records with an inconclusive call do not appear. The source made the active and inactive calls. How the source made its calls: active means hit-call score of the fitted dose curve at least 0.9, where 1 is the maximum; inconclusive means response in the unintended direction; inactive means score below 0.9."}
{"target": "zebrafish Thyroid Hormone Receptor beta (TRb), thrb (gene 30607) (UniProt Q9PVE4)", "sequence (Q9PVE4 whole entry, looked up)": "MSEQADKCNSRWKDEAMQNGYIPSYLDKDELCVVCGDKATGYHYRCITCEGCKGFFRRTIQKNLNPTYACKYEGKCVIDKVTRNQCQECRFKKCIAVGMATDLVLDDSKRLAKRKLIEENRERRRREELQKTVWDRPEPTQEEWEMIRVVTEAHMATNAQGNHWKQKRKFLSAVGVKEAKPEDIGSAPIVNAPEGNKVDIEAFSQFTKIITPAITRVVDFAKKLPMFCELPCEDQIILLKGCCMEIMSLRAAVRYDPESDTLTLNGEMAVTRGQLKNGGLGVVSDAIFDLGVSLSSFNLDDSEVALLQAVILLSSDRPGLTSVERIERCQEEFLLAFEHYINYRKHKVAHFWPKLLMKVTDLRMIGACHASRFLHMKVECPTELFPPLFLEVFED", "assay": "ATG_zfTRb_XSP2: Attagene TRANS-FACTORIAL Multi-Species (XSP1) HepG2 Assay for zebrafish Thyroid Hormone Receptor beta (TRb) (AID 2283836);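 on AC50: potency for induction of reporter signal above DMSO so agonist direction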", "experimental": "ATG_XSP2_multi-species_TRANS is a cell-based, multiplexed assay created by modifying the existing Attagene TRANS-FACTORIAL system to include a panel of nuclear receptors from some or all the following species: human (Homo sapiens), mouse (Mus musculus), frog (Xenopus laevis), zebrafish (Danio rerio), chicken (Gallus gallus), and turtle (Chrysemys picta). The ECOTOX-FACTORIAL format uses HepG2, a human liver cell line, with measurements taken at 24 hours after chemical dosing in a 24-well plate. Xsp2 included 3 nM 6-alpha-fluorotestosterone and 1.5 nM norgestrel to stimulate the androgen receptor.ATG_zfTRb_XSP2 is one of 29 assay components measured or calculated from the ATG_XSP2_multi-species_TRANS assay. It is designed to make measurements of mRNA induction, a form of inducible reporter, as detected with fluorescence intensity signals by Reverse transcription polymerase chain reaction (RT-PCR) and Capillary electrophoresis technology.The assay endpoint ATG_zfTRb_XSP2 was analyzed in the positive analysis fitting direction relative to DMSO as the negative control and baseline of activity. Using a type of inducible reporter, measures of mRNA for gain-of-signal activity can be used to understand the reporter gene at the transcription factor-level as they relate to the gene TR. Furthermore, this assay endpoint can be referred to as a primary readout, because this assay has produced multiple assay endpoints where this one serves a reporter gene function. To generalize the intended target to other relatable targets, this assay endpoint is annotated to the nuclear receptor intended target family, where the subfamily is non-steroidal.\nHuman liver HepG2 cells are transiently transfected with multiple reporter transcription units (MRTUs) in 6-well plates using FuGene 6 reagent (Roche; 3 ml FuGene/1 mg DNA). The MRTU constructs are regulated by a cis-regulating element (promoter). […] A major difference between the CIS and TRANS system is that in CIS activities of endogenous TFs are measured, whereas the TRANS assay evaluates changes in activities of exogenous, chimeric NR-Gal4 proteins. […] At the end of 24 hour incubation, total RNA was isolated using TriZol reagent (Invitrogen). The isolated RNA is then reverse-transcribed using oligo(dT) primer and Mo-MLV reverse transcriptase (Invitrogen) with DNAse I (Ambion) treatment for 30 min. The one-tenth of the produced cDNA was amplified by PCR using Taq DNA polymerase (Invitrogen) and two reporter sequence-specific primers. The PCR products were fluorescently labeled by primer extension with 6-arboxyfluorescein (6-FAM) 5'-labeled reporter sequence-specific primer (2 min at 95 C, 20 s at 68 C and 10 min at 72 C) and these products were digested with 5U of HpaI (New England Biolabs) for 2h at 37 C. The fragments were purified using Qiaquick PCR columns (Qiagen), analyzed on an ABI 3130xL genetic analyzer (Applied Biosystems) with peak positions identified by using a set of X-rhodamine (ROX)-labeled MapMarker1000 molecular weight standards (BioVentures). The raw capillary electrophoresis data was processed using Attagraph software (Attagene)."}
{"smiles": "O=S1OCC2C(CO1)C1(Cl)C(Cl)=C(Cl)C2(Cl)C1(Cl)Cl", "note": "(stereo not given)", "outcome": "inactive"}
{"smiles": "CCCN(CCC)c1c([N+](=O)[O-])cc(C(F)(F)F)cc1[N+](=O)[O-]", "outcome": "inactive"}
{"smiles": "Oc1cc(Cl)ccc1Oc1ccc(Cl)cc1Cl", "outcome": "inactive"}
{"smiles": "CC(C)(C)C(O)/C(=C\\c1ccc(Cl)cc1Cl)n1cncn1", "note": "(stereo not given)", "outcome": "inactive"}
{"smiles": "COP(=S)(OC)Oc1ccc([N+](=O)[O-])cc1", "outcome": "inactive"}
{"smiles": "CC1(C)C(C=C(Cl)Cl)C1C(=O)OC(C#N)c1ccc(F)c(Oc2ccccc2)c1", "note": "(stereo not given)", "outcome": "inactive"}
{"smiles": "CCCN(CCOc1c(Cl)cc(Cl)cc1Cl)C(=O)n1ccnc1", "outcome": "inactive"}
{"smiles": "Oc1ccc(Cl)cc1Cc1ccccc1", "AC50": "10 µM (active)"}
{"smiles": "O=C(O)C(F)(F)C(F)(F)C(F)(F)C(F)(F)C(F)(F)C(F)(F)C(F)(F)F", "outcome": "inactive"}
{"smiles": "CCOCN(C(=O)CCl)c1c(C)cccc1CC", "outcome": "inactive"}
